High-throughput results as filed in PubChem.
Methyltransferases = Primary Screen for Target Class Profiling of Small Molecule Inhibitors of Methyltransferases; purified enzyme, MTase-Glo SAH luminescence; stronger effect = lower value; calls only at 40 µM; 25,000 compounds, 3.9% hits; AID 1745853, 2022; call rule not given here
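Each enzyme was assayed with SAM and its substrate. SAH formation detected by MTase-Glo luminescence; single-point 40 uM screen[…].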
Active calls of the source: *; i = inactive; + = active, no number. Only a selection was taken, and hits are over-represented in it overall. % is scaled to controls: 0 for no effect and ±100 for the full control effect.

SMILES | Methyltransferases
CC1(C)CC[C@]2(C(=O)O[C@@H]3O[C@H](CO)[C@@H](O)[C@H](O)[C@H]3O)CC[C@]3(C)C(=CCC4[C@@]5(C)C[C@@H](O)[C@H](O)C(C)(C)C5CC[C@]43C)C2[C@@H]1O (some centres not stated) | +
CCN(CC)c1nc2c(-c3cccc(F)c3)nnn2c2ccccc12 | i
COc1cc(/C=N\NC(=O)c2ccc3c(c2)OCO3)ccc1OCc1ccccc1 | +
CC1(C(=O)NC2CCCCCC2)Cn2c(cc3sccc32)C(=O)N1C1CCCc2ccccc21 (configuration not stated) | i
Cc1cc2c(cc3n2CC(C)(C(=O)NC2CCCCCC2)N(c2cccc(C)c2C)C3=O)o1 (configuration not stated) | i
CCOC(=O)c1cc2n(n1)CC(C)(C(=O)NC1CCCCCC1)N(c1ccc(Cl)cc1C)C2=O (configuration not stated) | i
CC1(C(=O)NCc2ccccc2)Cn2nc(-c3ccccc3)cc2C(=O)N1c1ccc(Cl)cc1 (configuration not stated) | i
CCn1cc(CNc2ccc(-c3ccccc3OC)nn2)cn1 | i
C[C@]12C[C@@H](O)[C@@H]3C[C@@]1(O[C@@H]1O[C@H](CO)[C@@H](O)[C@H](O)[C@H]1O)[C@]3(COC(=O)c1ccccc1)C(=O)O2 | +
Cc1ccc(-c2n[nH]n3c2nc(=O)c2ccc(C(=O)NCCC(C)C)cc23)cc1 | i
O=C(O)c1ccc(OC2OC(CO)C(O)C(O)C2O)cc1 (configuration not stated) | i
CC1=CC(=O)C(=C(C)C)CC2C1CCC2(C)O (configuration not stated) | i
CC(=O)O[C@@H]1[C@@H](OC(=O)/C=C/c2ccccc2)[C@@H](OC(C)=O)[C@H](O[C@H]2[C@@H]3C=CO[C@@H](O[C@@H]4O[C@H](CO)[C@@H](O)[C@H](O)[C@H]4O)[C@@H]3[C@@]3(CO)O[C@@H]23)O[C@H]1C | i
CC(C)CC(=O)OC[C@H]1O[C@@](COC(=O)CC(C)C)(O[C@H]2O[C@H](CO)[C@@H](O)[C@H](O)[C@H]2OC(=O)CC(C)C)[C@@H](OC(=O)CC(C)C)[C@@H]1O | i
CCOc1ccc(CNC(=O)c2cc3n(n2)CC(C)(C(=O)NCc2ccc(C)cc2)N(C)C3=O)cc1 (configuration not stated) | i
CC(C)CNC(=O)c1ccc2c(=O)n(C)c3nn(CC(=O)Nc4ccc(C(C)C)cc4)c(=O)n3c2c1 | i
CC(=O)NC(Cc1ccccc1)C(=O)O (configuration not stated) | i
COc1cc(N2CCC(O)CC2)ccc1Nc1cc(Nc2ccccc2S(=O)(=O)C(C)C)c2cc[nH]c2n1 | +
Cc1ccc(CSc2nnc3n(CC(C)C)c(=O)c4cc(F)ccc4n23)cc1 | i
CC1(C(=O)NC2CCCCC2)Cn2c(nc3ccccc32)C(=O)N1Cc1ccccc1F (configuration not stated) | i
Cc1ccc(C)c(N2CCN(CCCNC(=O)CCc3nnc4n(C)c(=O)c5ccccc5n34)CC2)c1 | i
CCOC(=O)c1cc2n(n1)CC(C)(C(=O)NC1CCCCC1)N(c1ccccc1F)C2=O (configuration not stated) | i
Cn1c(=O)c2ccc(C(=O)NC3CCCC3)cc2n2c(=O)n(Cc3ccc(F)cc3Cl)nc12 | i
COc1ccc2cc3n(c2c1)CC(C)(C(=O)NC1CCCC1)N(c1ccccc1C)C3=O (configuration not stated) | i
CC1=C2C[C@@]3(C)C(CCC[C@@H]3C)C(O)C2OC1=O (some centres not stated) | i
SMILES | Methyltransferases
CC12CCC3C1C(c1c(cc(O)c(C(=O)c4ccccc4)c1O)O2)C3(C)C (configuration not stated) | +
CCOc1ccccc1C(=O)N1CCC(c2n[nH]c(=O)n2Cc2ccc(OC)cc2)CC1 | i
Cc1ccc(Cn2c(=O)c3ccccc3n3c(=O)n(CC(=O)Nc4ccc(C)cc4C)nc23)cc1 | i
O=C(CCn1ccc2cc(S(=O)(=O)N3CCCCC3)ccc21)NCCc1ccccc1 | i
CCCn1c(=O)c2ccc(C(=O)NC(C)CC)cc2n2c(=O)n(Cc3cccc(OC)c3)nc12 (configuration not stated) | i
c1ccc(CNc2nc(-c3ccccc3)no2)cc1 | i
Cc1ccc(Cl)cc1N1C(=O)c2cc3occc3n2CC1(C)C(=O)NC1CCCCCCC1 (configuration not stated) | i
C=Cc1ccc(Cn2nc3n(Cc4ccccc4)c(=O)c4ccc(C(=O)NCC(C)C)cc4n3c2=O)cc1 | i
N#C/C(=C1\Nc2ccccc2S1)c1ccnc(NCCc2cccnc2)n1 | +
COc1ccc(OC)c(CCNC(=O)CCc2nnc3n(Cc4ccc(Cl)cc4)c(=O)c4ccccc4n23)c1 | i
CCCn1c(=O)c2ccccc2n2c(=O)n(CC(=O)NCc3ccccc3Cl)nc12 | i
Cc1cc2c(cc1S(=O)(=O)Nc1ccc(F)c(Cl)c1)n(C)c(=O)n2C | i
C=CC(=O)N1CCN(C(=O)c2cc(-c3cc(Cl)ccc3Cl)c(Cl)cc2OC)CC1 | +
CN(C)c1ccc(C(=O)NC[C@H]2O[C@@H](CO)[C@@H](O)[C@H]2N(C)CCc2ccccc2)cc1 | i
C[C@@]12C[C@]3(O)O[C@H](O1)[C@]1(COC(=O)c4ccccc4)[C@H]3C[C@@]12O[C@@H]1O[C@H](COC(=O)c2ccccc2)[C@@H](O)[C@H](O)[C@H]1O | i
COc1ccc(OC)c2c1cc1n2CC(C)(C(=O)NC2CCCCC2C)N(Cc2cccnc2)C1=O (configuration not stated) | i
CC(C)OCCCN1C(=O)c2cc3occc3n2CC1(C)C(=O)NC1CCCCCC1 (configuration not stated) | i
Cc1nc(C#Cc2ccnc(Cl)c2)c(C)n1-c1ccc(F)cc1 | +
COc1ccc(CNC(=O)C(C)n2ccc3cc(S(=O)(=O)N4CCCCC4)ccc32)c(OC)c1 (configuration not stated) | i
C[C@]12CC[C@@H]3c4ccc(OC(=O)c5ccccc5)cc4CC[C@H]3[C@@H]1CC[C@@H]2O | i
COc1cc(/C=C/C(=O)O[C@H]2[C@H](OC(=O)/C=C/c3cc(OC)c(O)c(OC)c3)O[C@H](CO[C@@H]3O[C@H](CO)[C@@H](O)[C@H](O)[C@H]3O)[C@@H](O)[C@@H]2O)ccc1O | +
O=C(CCc1nnc2n(Cc3ccccc3)c(=O)c3ccccc3n12)N1CCN(c2ccccc2F)CC1 | i
CC1=CC(=O)C2(OC3OC(C)C(O)C(OC(=O)/C=C/c4ccccc4)C3O)C=COC(OC3OC(CO)C(O)C(O)C3O)C12 (configuration not stated) | +
CC(C)CCNC(=O)C1c2c(n(C)c3ccccc23)SCC(=O)N1c1ccc2c(c1)OCO2 (configuration not stated) | i
O=C1c2cc(N3CCOCC3)nc(-c3cccc(CO)c3)c2CN1c1ccccc1 | i
SMILES | Methyltransferases
C[C@@H]1O[C@@H](OC[C@H]2O[C@@H](OCc3ccccc3)[C@H](O)[C@@H](O)[C@@H]2O)[C@H](O)[C@H](O)[C@H]1O | +
CCNC(=O)c1cc2n(n1)CC(C)(C(=O)NCc1ccc(F)cc1)N(C)C2=O (configuration not stated) | i
CC(=O)NC(Cc1c[nH]c2ccccc(=O)c12)C(=O)O (configuration not stated) | +
CC(=O)OC/C=C(\C)C(CC1C(C)=C(OC(C)=O)C(=O)C2C(C)(C)C(O)CCC12C)OC(C)=O (configuration not stated) | +
c1ccc(CC2=NOC3(CCN(Cc4c[nH]c5ccccc45)CC3)C2)cc1 | i
CCc1ccccc1N1C(=O)c2cc3ccccc3n2CC1(C)C(=O)NCCC(C)C (configuration not stated) | i
COc1cccc(CN2C(=O)c3ccc(-c4ccccc4)n3CC2(C)C(=O)NC2CCCC2)c1 (configuration not stated) | i
NCC(O)c1ccc(O)c(O)c1 (configuration not stated) | +
